Reference: the supplement of paper PMC8728848
The full list was thinned out, with the strongest signals kept by preference.

What was measured:
Assay in all cases: glycan array binding signal (z-score within array); higher = stronger binding
Conditions in all cases: glycan notation: IUPAC condensed, linker removed
[1] = molecular target: Neu5Ac(a2-3)Gal(b1-4)[Fuc(a1-3)]GlcNAc(b1-3)GalNAc
How it was run: (§1)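 The Consortium for Functional Glycomics database supplied 3228 glycan arrays, of which those lacking an available protein sequence were dropped. The binding signal, a within-array Z-score, was averaged across arrays of the same protein sequence and across linkers. Negative scores can be read as non-binding.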

[2] = molecular target: Neu5Ac(a2-3)Gal(b1-4)[Fuc(a1-3)]GlcNAc(b1-6)[Gal(b1-3)]GalNAc
How it was run: as §1

[3] = molecular target: Neu5Ac(a2-3)Gal(b1-4)[Fuc(a1-3)]GlcNAc(b1-6)[Neu5Ac(a2-3)Gal(b1-3)]GalNAc
How it was run: as §1

[4] = molecular target: Neu5Ac(a2-3)GalNAc(b1-4)GlcNAc
How it was run: as §1

[5] = molecular target: Neu5Ac(a2-3)[Neu5Ac(a2-6)]GalNAc
How it was run: as §1

[6] = molecular target: Neu5Ac(a2-6)Gal(b1-4)GlcNAc
How it was run: as §1

[7] = molecular target: Neu5Ac(a2-6)Gal(b1-4)GlcNAc(b1-3)Gal(b1-4)GlcNAc(b1-3)Gal(b1-4)GlcNAc
How it was run: as §1

[8] = molecular target: Neu5Ac(a2-8)Neu5Ac(a2-3)[GalNAc(b1-4)]Gal(b1-4)Glc
How it was run: as §1

[9] = molecular target: Neu5Ac9Ac(a2-6)Gal(b1-4)GlcNAc
How it was run: as §1

[10] = molecular target: Neu5Gc(a2-6)Gal(b1-4)GlcNAc
How it was run: as §1

[11] = molecular target: Fuc(a1-2)Gal(b1-3)GalNAc
How it was run: as §1

[12] = molecular target: Fuc(a1-2)Gal(b1-3)GalNAc(a1-3)[Fuc(a1-2)]Gal(b1-4)Glc
How it was run: as §1

[13] = molecular target: Fuc(a1-2)Gal(b1-3)GalNAc(b1-4)[Neu5Ac(a2-3)]Gal(b1-4)Glc
How it was run: as §1

[14] = molecular target: Fuc(a1-2)Gal(b1-3)[Fuc(a1-4)]GlcNAc
How it was run: as §1

[15] = molecular target: Fuc(a1-2)Gal(b1-3)[Fuc(a1-4)]GlcNAc(b1-3)[Gal(b1-4)GlcNAc(b1-6)]Gal(b1-4)Glc
How it was run: as §1

[16] = molecular target: Fuc(a1-2)Gal(b1-4)[Fuc(a1-3)]GlcNAc(b1-2)Man(a1-3)[Fuc(a1-2)Gal(b1-4)[Fuc(a1-3)]GlcNAc(b1-2)Man(a1-6)]Man(b1-4)GlcNAc(b1-4)GlcNAc
How it was run: as §1

[17] = molecular target: Fuc(a1-2)Gal(b1-4)[Fuc(a1-3)]GlcNAc(b1-3)Gal(b1-4)[Fuc(a1-3)]GlcNAc(b1-3)Gal(b1-4)[Fuc(a1-3)]GlcNAc
How it was run: as §1

[18] = molecular target: Fuc(a1-2)[GalNAc(a1-3)]Gal(b1-4)GlcNAc
How it was run: as §1

[19] = molecular target: Fuc(a1-3)[Gal(b1-4)]GlcNAc(b1-3)GalNAc
How it was run: as §1

[20] = molecular target: Gal(a1-3)Gal(b1-3)[Fuc(a1-4)]GlcNAc(b1-2)Man(a1-3)[Gal(a1-3)Gal(b1-3)[Fuc(a1-4)]GlcNAc(b1-2)Man(a1-6)]Man(b1-4)GlcNAc(b1-4)GlcNAc
How it was run: as §1

[21] = molecular target: Gal(a1-3)Gal(b1-4)Glc
How it was run: as §1

[22] = molecular target: Gal(a1-3)Gal(b1-4)GlcNAc(b1-3)GalNAc
How it was run: as §1

[23] = molecular target: Gal(a1-3)[Gal(a1-4)]Gal(b1-4)GlcNAc
How it was run: as §1

[24] = molecular target: Gal(a1-4)Gal(b1-4)GlcNAc
How it was run: as §1

[25] = molecular target: Gal(a1-4)GlcNAc
How it was run: as §1

[26] = molecular target: Gal(b1-3)GalNAc(a1-3)[Fuc(a1-2)]Gal(b1-4)Glc
How it was run: as §1

[27] = molecular target: Gal(b1-3)GlcNAc
How it was run: as §1

[28] = molecular target: Gal(b1-3)GlcNAc(b1-3)Gal(b1-4)GlcNAc
How it was run: as §1

[29] = molecular target: Gal(b1-4)GlcNAc(b1-2)Man(a1-3)[Gal(b1-4)GlcNAc(b1-2)Man(a1-6)]Man(b1-4)GlcNAc(b1-4)GlcNAc
How it was run: as §1

[30] = molecular target: Gal(b1-4)GlcNAc(b1-2)Man(a1-6)[GlcNAc(b1-2)Man(a1-3)]Man(b1-4)GlcNAc(b1-4)GlcNAc
How it was run: as §1

[31] = molecular target: Gal3S(b1-4)Glc6S
How it was run: as §1

[32] = molecular target: GalNAc(a1-3)Gal
How it was run: as §1

[33] = molecular target: GalNAc(b1-3)GalNAc
How it was run: as §1

[34] = molecular target: GalNAc(b1-4)GlcNAc
How it was run: as §1

[35] = molecular target: GlcNAc(a1-4)Gal(b1-3)GlcNAc
How it was run: as §1

[36] = molecular target: GlcNAc(b1-2)Gal(b1-3)GalNAc
How it was run: as §1

[37] = molecular target: GlcNAc(b1-2)Man(a1-3)[GlcNAc(b1-2)Man(a1-6)]Man(b1-4)GlcNAc(b1-4)GlcNAc
How it was run: as §1

[38] = molecular target: Kdn(a2-3)Gal(b1-3)GlcNAc
How it was run: as §1

[39] = molecular target: Kdn(a2-3)Gal(b1-4)[Fuc(a1-3)]GlcNAc
How it was run: as §1

[40] = molecular target: Kdn(a2-6)Gal(b1-4)GlcNAc
How it was run: as §1

[41] = molecular target: Man(a1-2)Man(a1-2)Man(a1-6)[Man(a1-3)]Man
How it was run: as §1

[42] = molecular target: Man(a1-2)Man(a1-3)Man
How it was run: as §1

[43] = molecular target: Man(a1-3)[Man(a1-6)]Man
How it was run: as §1

[44] = molecular target: Man(a1-3)[Man(a1-6)]Man(a1-6)[Man(a1-3)]Man
How it was run: as §1

[45] = molecular target: Neu5Ac(a2-6)Gal
How it was run: as §1

[46] = molecular target: Neu5Ac(a2-6)Gal(b1-4)GlcNAc(b1-3)GalNAc
How it was run: as §1

[47] = molecular target: Neu5Ac(a2-6)GalNAc
How it was run: as §1

[48] = molecular target: Neu5Ac(a2-6)GlcNAc(b1-4)GlcNAc
How it was run: as §1

[49] = molecular target: Neu5Ac(a2-8)Neu5Ac
How it was run: as §1

B1: SAG3 (Toxoplasma gondii), Q9BJ39 (protein)
chain: MQLWRRRAAGPASLGRQSLPLGCFFAAFGLCVLSAILGTGERGLFVAAGNSRRKITYFGTLTQKAPNWYRCSSTRAKEEVVGHVTLNKEHPDMTIECVDDGLGGEFLPLEGARSSYPRVCHIDAKDQDDCERNRGFLTDYIPGAKQYWYKIEKVEQNGEQSVLYKFTVPWILLPPAKQRYKVGCRYPNHEYCFVEVTVEPTPPMVEGKRVTCGYSESGPVNLEVDLSKNANFIEIRCGEQHHPQPSTYTLQYCSGDSVDPQKCSPQSLTNIFYDYSSSWWKGKLNGPDGATLTIPPGGFPEEDKSFLVGCSLTVDGPPFCNVKVRVAGNPRKWERGGGGHPGSGGLQPGTDGETQAGTGSSAGASSRMASVALAFLLGLLVHVAA
[1]
  glycan array binding signal (z-score): 16
[2]
  glycan array binding signal (z-score): 3.05
[3]
  glycan array binding signal (z-score): 2.02
[4]
  glycan array binding signal (z-score): -0.469
[5]
  glycan array binding signal (z-score): -0.226
[6]
  glycan array binding signal (z-score): -0.372
[7]
  glycan array binding signal (z-score): -0.049
[8]
  glycan array binding signal (z-score): 2.27
[9]
  glycan array binding signal (z-score): 0.292
[10]
  glycan array binding signal (z-score): -0.387

B2: AcfC (Vibrio cholerae), Q57410 (protein)
chain: MKSKNRFLLISLLSFSTSVFADVNLYGPGGPHVPLIKVAESFEKSQSKRVNITFGPQATWNDKAKKNADILFGASEHSALAIAEGHSERFSKFNIHPVFMREAIILVKKGNPKNIKGMADLLKPGIGIVVNDGAGVSNTSGTAVWEDSVGRMKNVEKLQAFRSNIHVFAPNSGSARKAFVDGEDIDAWITWVDWAIANPTIGDMVRMEDEYRIYRDFNVVLAKNPSSEAIDFFDYLTKSKDAEAIFQHYGWFK
[11]
  glycan array binding signal (z-score): 0.244
[12]
  glycan array binding signal (z-score): -1.2
[13]
  glycan array binding signal (z-score): -0.09
[14]
  glycan array binding signal (z-score): 3.03
[15]
  glycan array binding signal (z-score): 1.12
[16]
  glycan array binding signal (z-score): 3.03
[17]
  glycan array binding signal (z-score): 2.22
[18]
  glycan array binding signal (z-score): -0.063
[19]
  glycan array binding signal (z-score): 1.43
[20]
  glycan array binding signal (z-score): 4.58
[21]
  glycan array binding signal (z-score): -0.864
[22]
  glycan array binding signal (z-score): -0.809
[23]
  glycan array binding signal (z-score): -0.149
[24]
  glycan array binding signal (z-score): 0.091
[25]
  glycan array binding signal (z-score): 0.322
[26]
  glycan array binding signal (z-score): 0.135
[27]
  glycan array binding signal (z-score): 0.247
[28]
  glycan array binding signal (z-score): -0.979
[29]
  glycan array binding signal (z-score): 3
[30]
  glycan array binding signal (z-score): 0.212
[31]
  glycan array binding signal (z-score): 0.515
[32]
  glycan array binding signal (z-score): 0.334
[33]
  glycan array binding signal (z-score): 0.05
[34]
  glycan array binding signal (z-score): 0.088
[35]
  glycan array binding signal (z-score): 0.098
[36]
  glycan array binding signal (z-score): -0.601
[37]
  glycan array binding signal (z-score): 0.375
[38]
  glycan array binding signal (z-score): 0.128
[39]
  glycan array binding signal (z-score): -0.465
[40]
  glycan array binding signal (z-score): -0.748
[41]
  glycan array binding signal (z-score): -0.753
[42]
  glycan array binding signal (z-score): -0.096
[43]
  glycan array binding signal (z-score): -0.136
[44]
  glycan array binding signal (z-score): 0.134
[1]
  glycan array binding signal (z-score): 6.97
[45]
  glycan array binding signal (z-score): 2.2
[46]
  glycan array binding signal (z-score): -0.94
[47]
  glycan array binding signal (z-score): -1.62
[48]
  glycan array binding signal (z-score): -0.781
[49]
  glycan array binding signal (z-score): 0.214
[8]
  glycan array binding signal (z-score): -0.835
